“And” between values parts separate entries of the source, which are not always exact repeats. Equal entries are not always repeated. Inconclusive results are not listed. Where a structure was tested more than once in an assay, its records may differ in their call. The source made the active and inactive calls. Unless noted, the call rests on the fitted dose curve; in most records, active means well fitted curve in the direction sought with a large enough effect in the repeat runs; inconclusive means weak or mixed curves; inactive means no such curve, though single readings can be large; an effect the other way counts as inactive or inconclusive.
Key:
[1] = qHTS assay to identify small molecule agonists of the hypoxia (HIF-1) signaling pathway - cell viability counter screen (AID 1224844; calls by dose curve; further: nearly all actives have a fitted effect of over 50% in size; further: potency means the concentration at half of the fitted maximal effect)
Outline: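 HRE-bla ME-180 cells, 2,000/well in 0.5% dialyzed FBS medium, treated 17 h at 37C with compounds. Viability read in the same wells as the bla reporter, by CellTiter-Glo luminescence after 30 min at room temperature.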

[2] = qHTS assay to identify small molecule agonists of H2AX (AID 1224845; active means well fitted activation curve with a large enough effect in the signal ratio in the repeat runs, not every such curve was filed as active; the % refers to the signal ratio; further: potency means the concentration at half of the fitted maximal effect)
Outline: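 Wild-type CHO-K1 cells plated overnight, then exposed 3 hr at 37C to compounds at 15 concentrations (0.76% DMSO). Lysed, then HTRF anti-pH2AX(S139)-cryptate/anti-H2AX-d2 detection after 24 hr at room temperature; emissions 665 and 620 nm.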

[3] = qHTS assay to identify small molecule agonists of H2AX - cell viability counter screen (AID 1224847; calls by dose curve; further: nearly all actives have a fitted effect of over 30% in size; further: potency means the concentration at half of the fitted maximal effect)
Outline: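 CHO-K1 cells plated overnight at 37C, then exposed 3 h at 37C to compounds at 15 concentrations (0.76% DMSO final). Viability by CellTiter-Glo luminescence after 30 min at room temperature.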

[4] = qHTS assay to identify small molecule antagonists of the estrogen related receptor (ERR) signaling pathway from Tox21 library (AID 1224848); further: nearly all actives have a fitted effect of over 50% in size; further: potency means the concentration at half of the fitted maximal effect
Outline: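 Screening used an ERR reporter line supplied by NTP, exposed for 18 h at 37 C to library compounds delivered in DMSO. Signal was luciferase luminescence developed with ONE-Glo at room temperature for 30 min.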

[5] = qHTS assay to identify small molecule agonists of the estrogen related receptor (ERR) signaling pathway from Tox21 library (AID 1224849; calls by dose curve; further: nearly all actives have a fitted effect of over 15% in size); conditions: ERR reporter cell line, ONE-Glo luciferase, 18 h
Outline: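 ERR reporter cells (NTP line) pre-incubated 6 hours at 37 C, then exposed to compounds for 18 hours at 37 C. ONE-Glo luciferase luminescence was read after 30 minutes at room temperature.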

[6] = qHTS RealTime-Glo MT Cell Viability Assay in HepG2 cells - 24 hour (AID 1224867); further: nearly all actives have a fitted effect of over 50% in size; further: potency means the concentration at half of the fitted maximal effect
Outline: (§1)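 Cell number in HepG2 cultures estimated from NanoLuc luminescence generated by metabolic reduction of a prosubstrate by living cells. The homogeneous, nonlytic format allowed repeated reads at 0, 8, 16, 24, 32 and 40 h of compound exposure.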

[7] = qHTS RealTime-Glo MT Cell Viability Assay in HEK293 cells - 32 hour (AID 1224868); further: nearly all actives have a fitted effect of over 50% in size; further: potency means the concentration at half of the fitted maximal effect
Outline: (§2)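 Homogeneous bioluminescent viability format in HEK293 cells (600 cells/well). Following 5 h at 37 C/5% CO2, 23 nL compound was pintooled; the signal was measured repeatedly during 40 h incubation.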

[8] = A CellTox Green Cytotoxicity Assay to monitor cytotoxicity in HEK293 cells - 0 hour (AID 1224869); further: nearly all actives have a fitted effect of over 50% in size
Outline: (§3)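 HEK293 cells, 600/well, were preincubated 5 hours and then exposed to compounds at 37 C for up to 40 hours. A cell-impermeant cyanine dye staining dead-cell DNA was read by fluorescence at 0, 8, 16, 24, 32 and 40 h time points.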

[9] = qHTS RealTime-Glo MT Cell Viability Assay in HepG2 cells - 40 hour (AID 1224870); further: nearly all actives have a fitted effect of over 50% in size; further: potency means the concentration at half of the fitted maximal effect
Outline: (§4)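 HepG2 cells mixed with RealTime-Glo MT reagents (NanoLuc plus cell-permeant prosubstrate) were seeded at 600 cells/well, incubated 5 h at 37 C/5% CO2, then pinned with compounds in DMSO; nonlytic luminescence tracked viability during 40 h treatment.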

[10] = A CellTox Green Cytotoxicity Assay to monitor cytotoxicity in HEK293 cells - 40 hour (AID 1224871); further: nearly all actives have a fitted effect of over 45% in size; further: potency means the concentration at half of the fitted maximal effect
Outline: as §3

[11] = qHTS RealTime-Glo MT Cell Viability Assay in HEK293 cells - 16 hour (AID 1224872); further: nearly all actives have a fitted effect of over 50% in size; further: potency means the concentration at half of the fitted maximal effect
Outline: as §2

[12] = qHTS RealTime-Glo MT Cell Viability Assay in HEK293 cells - 40 hour (AID 1224874); conditions: RealTime-Glo luminescence; max response: stronger effect = lower value; further: nearly all actives have a fitted effect of over 50% in size; further: potency means the concentration at half of the fitted maximal effect
Outline: (§5)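 600 cells/well were plated with the nonlytic NanoLuc/prosubstrate reagent, pre-incubated 5 h, then given 23 nL of compound in DMSO. Incubation at 37 C for 40 h, with luminescence from viable-cell-reduced substrate read repeatedly from 0 h.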

[13] = A CellTox Green Cytotoxicity Assay to monitor cytotoxicity in HEK293 cells - 24 hour (AID 1224875); further: nearly all actives have a fitted effect of over 45% in size; further: potency means the concentration at half of the fitted maximal effect
Outline: as §3

[14] = A CellTox Green Cytotoxicity Assay to monitor cytotoxicity in HepG2 cells - 16 hour (AID 1224876); further: nearly all actives have a fitted effect of over 45% in size; further: potency means the concentration at half of the fitted maximal effect
Outline: (§6)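 HepG2 cells, 600/well, preincubated 5 h with CellTox Green dye, then exposed to Tox21 compounds in DMSO at 37 C for up to 40 h. Dead-cell DNA fluorescence read at the indicated time point.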

[15] = qHTS RealTime-Glo MT Cell Viability Assay in HepG2 cells - 32 hour (AID 1224877); further: nearly all actives have a fitted effect of over 55% in size; further: potency means the concentration at half of the fitted maximal effect
Outline: as §1

[16] = A CellTox Green Cytotoxicity Assay to monitor cytotoxicity in HepG2 cells - 24 hour (AID 1224878); further: nearly all actives have a fitted effect of over 45% in size; further: potency means the concentration at half of the fitted maximal effect
Outline: as §6

[17] = A CellTox Green Cytotoxicity Assay to monitor cytotoxicity in HepG2 cells - 40 hour (AID 1224879); further: nearly all actives have a fitted effect of over 40% in size; further: potency means the concentration at half of the fitted maximal effect
Outline: as §6

[18] = qHTS RealTime-Glo MT Cell Viability Assay in HepG2 cells - 8 hour (AID 1224873); further: nearly all actives have a fitted effect of over 55% in size; further: potency means the concentration at half of the fitted maximal effect
Outline: as §4

[19] = qHTS RealTime-Glo MT Cell Viability Assay in HEK293 cells - 0 hour (AID 1224880); further: nearly all actives have a fitted effect of over 45% in size; further: potency means the concentration at half of the fitted maximal effect
Outline: as §5

[20] = qHTS assay to identify small molecule agonists of the hypoxia (HIF-1) signaling pathway (AID 1224846; active means well fitted activation curve with a large enough effect in the signal ratio in the repeat runs, not every such curve was filed as active; the % refers to the signal ratio)
Outline: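 HRE-bla ME-180 beta-lactamase reporter cells in medium with 0.5% dialyzed FBS, pre-incubated 5 h then exposed to compounds 17 h at 37C, 5% CO2; reporter induction read with CCF4-AM FRET substrate.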
On the % scale 0 is the no-effect control and ±100 the full control effect.

CCC1(c2ccc(N)cc2)CCC(=O)NC1=O (stereo not drawn)
inactive: Potency [1] | Potency [2] | Potency [3] | Potency [4] | activity change, positive = activation ([5]; at 42.5 µM (top of the series)) 5.08% | activity change, positive = activation ([5]; at 92.4 µM (top of the series)) -19.8% | Potency [6] | Potency [7] | Potency [8] | Potency [9] | Potency [10] | Potency [11] | max response [12] 6.38% | Potency [13] | Potency [14] | Potency [15] | Potency [16] | Potency [17]

CC[n+]1c(-c2ccccc2)c2cc(N)ccc2c2ccc(N)cc21
inactive: Potency [3] | Potency [8] | Potency [9] | Potency [10] | Potency [18] | Potency [13] | Potency [14] | Potency [16] | Potency [17]
21.8 µM (active) and inactive: Potency [1]
active: Potency [7] 4.34 µM and 5.35 µM | Potency [11] 17.3 µM and 23.9 µM | Potency [12] 3.45 µM and 2.13 µM

Oc1ccc(Cl)cc1Cc1ccccc1
49.6 µM (active) and inactive: Potency [1] | Potency [18]
inactive and 19.7 µM (active): Potency [17]
inactive: Potency [2] | Potency [8] | Potency [9] | Potency [19]
inactive and 49.6 µM (active): Potency [15]
inactive and 33.1 µM (active): Potency [14]
inactive and 15.7 µM (active): Potency [16]
active: Potency [7] 21.9 µM and 19.7 µM | Potency [10] 11 µM and 21.3 µM | Potency [11] 21.9 µM and 17.6 µM | Potency [12] 21.9 µM and 27.9 µM | Potency [13] 8.71 µM

O=C1C(Cl)=C(Cl)C(=O)c2ccccc21
24.4 µM (active) and inactive: Potency [4]
inactive: activity change, positive = activation ([5]; at 92.4 µM (top of the series)) -82.7% and -46.9% | Potency [8]
active: Potency [1] 7.79 µM | Potency [3] 22.6 µM and 14.2 µM | Potency [6] 24.6 µM and 11 µM | Potency [7] 6.19 µM and 7.76 µM | Potency [9] 34.8 µM and 17.4 µM | Potency [10] 3.9 µM and 4.9 µM | Potency [11] 6.19 µM and 9.77 µM | Potency [18] 21.9 µM and 6.92 µM | Potency [12] 5.51 µM and 6.92 µM | Potency [14] 12.3 µM and 4.9 µM | Potency [15] 31 µM and 12.3 µM | Potency [16] 12.3 µM and 3.89 µM | Potency [17] 17.4 µM and 4.36 µM | Potency [19] 5.51 µM

NC(=O)CN1CCCC1=O
inactive: Potency [1] | Potency [2] | Potency [3] | Potency [4] | activity change, positive = activation ([5]; at 42.5 µM (top of the series)) 2.36% | activity change, positive = activation ([5]; at 92.4 µM (top of the series)) 6.19% | Potency [7] | Potency [8] | Potency [9] | Potency [10] | Potency [11] | Potency [18] | max response [12] 3.12% and 0.0955% | Potency [13] | Potency [15] | Potency [16] | Potency [17] | Potency [19]

CCC[CH2][Sn]([Cl])([Cl])[CH2]CCC
inactive: activity change, positive = activation ([5]; at 92.4 µM (top of the series)) -84.1% and -80% | Potency [8] | Potency [19]
active: Potency [1] 624 nM and 977 nM | Potency [2] 1.28 µM and 1.27 µM | Potency [3] 11.4 µM and 25.3 µM | Potency [4] 155 nM and 172 nM | Potency [7] 99 nM and 123 nM | Potency [9] 198 nM and 138 nM | Potency [10] 351 nM and 490 nM | Potency [11] 198 nM and 174 nM | Potency [18] 7.86 µM and 8.71 µM | Potency [12] 88.2 nM and 110 nM | Potency [14] 2.22 µM and 1.74 µM | Potency [15] 222 nM and 155 nM | Potency [16] 442 nM and 436 nM | Potency [17] 313 nM and 309 nM

CS(=O)(=O)NC(=O)c1cc(Oc2ccc(C(F)(F)F)cc2Cl)ccc1[N+](=O)[O-]
inactive: Potency [1] | Potency [2] | outcome [20] | Potency [7] | Potency [8] | Potency [9] | Potency [10] | Potency [11] | Potency [18] | max response [12] 9.57% and 9.32% | Potency [14] | Potency [15] | Potency [16] | Potency [17] | Potency [19]

Clc1cccc(C(Cl)(Cl)Cl)n1
inactive: Potency [1] | Potency [2] | outcome [20] | Potency [6] | Potency [7] | Potency [8] | Potency [9] | Potency [11] | Potency [18] | max response [12] 2.13% and -1.58% | Potency [13] | Potency [15] | Potency [19]

CCOP(=S)(OCC)SCSC(C)(C)C
inactive: Potency [1] | outcome [20] | Potency [3] | Potency [6] | Potency [7] | Potency [8] | Potency [9] | Potency [10] | Potency [11] | Potency [18] | max response [12] 5.63% and -1.38% | Potency [15] | Potency [16] | Potency [17]

CCCCCCCCCC(CC)c1ccc(S(=O)(=O)O)cc1 (stereo not drawn)
active: Potency [12] 44.1 µM | Potency [14] 49 µM and 16.9 µM and 42 µM | Potency [16] 54.9 µM and 21.3 µM and 38.9 µM | Potency [17] 21.3 µM and 38.9 µM
inactive: Potency [2] | outcome [20] | Potency [6] | Potency [8] | Potency [9] | Potency [11] | Potency [18] | max response [12] -25.5% and -23.7% and -24.7% | Potency [15] | Potency [19]
39.3 µM (active) and inactive: Potency [7]

N#Cc1c(Cl)c(Cl)c(Cl)c(C#N)c1Cl
inactive: Potency [8]
active: Potency [1] 3.03 µM and 3.09 µM | Potency [3] 55.6 µM | Potency [6] 21.5 µM and 4.9 µM | Potency [7] 1.7 µM and 1.23 µM | Potency [9] 19.1 µM and 3.47 µM | Potency [10] 6.79 µM and 5.49 µM | Potency [11] 3.4 µM and 1.55 µM | Potency [18] 42.8 µM and 11 µM | Potency [12] 1.7 µM and 1.1 µM | Potency [14] 24.1 µM and 6.92 µM | Potency [15] 19.1 µM and 3.89 µM | Potency [16] 24.1 µM and 3.09 µM | Potency [17] 19.1 µM and 2.45 µM

c1ccc2c(c1)Nc1ccccc1S2
active: Potency [7] 11 µM and 13.4 µM | Potency [11] 6.92 µM and 12 µM | Potency [12] 14.3 µM and 13.4 µM
inactive: Potency [1] | outcome [20] | Potency [3] | Potency [4] | activity change, positive = activation ([5]; at 42.5 µM (top of the series)) -0.479% | activity change, positive = activation ([5]; at 92.4 µM (top of the series)) -21.3% | Potency [6] | Potency [8] | Potency [9] | Potency [10] | Potency [18] | Potency [13] | Potency [14] | Potency [15] | Potency [16] | Potency [17]
